# From PubChem BioAssay AID640 (Columbia University Molecular Screening Center, 2007)
# The campaign covered roughly 96,000 compounds. About 200 (0.21%) were called active. Many of the other results were omitted from the sample, so actives are more common in it than they were. A number with no mark means an inactive call.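 How the source made its calls: active means inhibition at 2 µM at or above a set limit, the screen mean plus 3 SD (cut at about 24% in these data); inactive means the rest.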
# Target: Tyrosine-protein phosphatase non-receptor type 22 (Homo sapiens) (UniProt Q9Y2R2)
# Sequence (Q9Y2R2 whole entry, looked up): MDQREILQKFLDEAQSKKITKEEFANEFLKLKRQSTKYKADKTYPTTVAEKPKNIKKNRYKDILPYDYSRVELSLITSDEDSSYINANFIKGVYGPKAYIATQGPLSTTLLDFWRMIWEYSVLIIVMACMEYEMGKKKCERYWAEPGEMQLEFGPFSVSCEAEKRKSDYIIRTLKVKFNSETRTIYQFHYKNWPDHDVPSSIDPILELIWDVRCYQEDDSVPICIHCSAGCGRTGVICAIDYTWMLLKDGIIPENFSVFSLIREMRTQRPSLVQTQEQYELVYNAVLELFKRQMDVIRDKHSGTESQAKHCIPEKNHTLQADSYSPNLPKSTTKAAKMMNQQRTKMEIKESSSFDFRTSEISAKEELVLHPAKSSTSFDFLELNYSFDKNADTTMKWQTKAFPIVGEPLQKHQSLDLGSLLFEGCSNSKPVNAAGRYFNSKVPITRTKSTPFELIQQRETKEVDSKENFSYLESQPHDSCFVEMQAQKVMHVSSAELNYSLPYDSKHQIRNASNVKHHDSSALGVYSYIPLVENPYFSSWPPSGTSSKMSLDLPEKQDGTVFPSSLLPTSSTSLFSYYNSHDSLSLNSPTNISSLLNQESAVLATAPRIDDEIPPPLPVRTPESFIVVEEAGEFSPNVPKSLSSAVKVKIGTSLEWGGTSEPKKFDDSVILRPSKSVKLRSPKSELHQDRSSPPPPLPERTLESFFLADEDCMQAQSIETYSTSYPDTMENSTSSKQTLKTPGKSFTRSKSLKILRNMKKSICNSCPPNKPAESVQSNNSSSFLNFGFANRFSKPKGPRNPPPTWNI
# Assay: PTPN22 phosphatase inhibitors, primary screen, biochemical, DiFMUP fluorescence, 2 µM (AID 640);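 further: 0% = DMSO with enzyme and 100% = enzyme fully blocked by orthovanadate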
# Conditions: recombinant LYP catalytic domain, at 2 µM, stronger effect = higher value
row,SMILES,inhibition
1,COCCN(C(=O)c1ccco1)c1nnc(-c2ccc(OC)cc2)s1,10.8%
2,CCOc1c2ccc(C(=O)NCc3ccc4c(c3)OCO4)cc2nn1C,-4.3%
3,Brc1ccc(-c2nnc(-c3ccccc3)o2)o1,-8.3%
4,O=[N+]([O-])c1ccc(N2CCN(S(=O)(=O)c3ccc4ccccc4c3)CC2)cc1NCc1ccco1,4.1%
5,N#CC1=C(N)N(c2ccc(F)cc2)C(=O)C1,7%
6,CCCCN(CC)CCCNC(=O)CS(=O)(=O)Cc1nc(-c2cccc(OC)c2)oc1C,4.8%
7,c1ccc2c(-c3nn4nnnc4c4ccccc34)cccc2c1,11.7%
8,c1ccc(-c2noc(-c3cccs3)n2)nc1,7.6%
9,Cc1cc(-n2nc(C)cc2C)n2nc(C)c(-c3ccccc3)c2n1,-2.6%
10,COc1ccc(/C(O)=C2/C(=O)C(=O)N(CC3CCCO3)C2c2ccc(OC)c(OC)c2)cc1 (stereo not given),-1.4%
11,O=C(Nc1ccccc1[N+](=O)[O-])C1C(c2ccccc2)=C1c1ccccc1,-0.6%
12,O=C(CSc1nc2ccccc2o1)N1c2ccccc2Sc2ccc(Cl)cc21,4.8%
13,COC(=O)CSc1nnc(-c2cccnc2)o1,4.2%
14,CC(C)(C)NS(=O)(=O)c1ccc(NC(=O)NC2CCCCC2)cc1,13%
15,COc1cc(OC)cc(-c2cc3nc(C4CCN(C(=O)OC(C)(C)C)CC4)cc(=O)n3[nH]2)c1,-4.9%
16,CCOC(=O)C1=C(CSc2nnnn2C)N(C)C(=O)NC1c1ccccc1 (stereo not given),6.4%
17,Clc1ccc(C2=CSC3=Nc4cccc5cccc(c45)N23)cc1,13.9%
18,O=Cc1c(N2CCN(c3cccc(Cl)c3)CC2)nc2ccccn2c1=O,-12.5%
19,Cc1ccc(-c2cc(C(=O)NCC3CCCO3)c3ccccc3n2)o1 (stereo not given),2.7%
20,CC1(C)NC(=O)N(CCCCSc2ccc(Cl)cc2)C1=O,3.1%
21,CCOC(=O)c1c(NC(C)=O)sc2c(O)c(Br)ccc12,7.9%
22,CCOC(=O)c1c(C)nc2c(c1C)c(=O)oc1ccccc12,-31.8%
23,O=C(CNC(=O)OCc1ccccc1)Oc1cc2oc(=O)cc(-c3ccccc3)c2cc1Cl,7.8%

row,SMILES,inhibition
1,O=C(CN(c1ccccc1)S(=O)(=O)c1ccc(Cl)cc1)Nc1ccccc1C(=O)N1CCCC1,3%
2,CCOc1ccccc1NC(=O)C1CCCN(C(=O)Nc2ccccc2)C1 (stereo not given),-6%
3,CC(=O)NC1(c2cccc(F)c2)CCN(CC(=O)NC(C)C)CC1,-6.7%
4,CCC(=O)NCCc1nc2ccccc2n1CC,-1%
5,CN1CCN(C(=O)Cn2c(C(F)(F)F)nc3ccccc32)CC1,1.3%
6,CCCn1c(C(Cc2ccccc2)NC(=O)COC)nc2ccccc21 (stereo not given),-7.4%
7,Cc1cc(/C=C2/SC(=O)N(CC(=O)OC(C)C)C2=O)c(C)n1C,9.2%
8,COc1cccc(-c2nnc(NC(=O)c3ccc(S(=O)(=O)N(CC(C)C)CC(C)C)cc3)o2)c1,24.4% (active)
9,Cc1cc2cc3c(N)[nH]nc3nc2cc1C,-13.7%
10,COCC(=O)Nc1ccc(Br)cc1,-3.3%
11,CC(C)c1nc(-c2ccccn2)no1,4%
12,COc1ccc(Cc2nnc(SCC(=O)c3cccc([N+](=O)[O-])c3)n2C)cc1,15.2%
13,CCSc1nnc(NC(=O)Cc2ccccc2OC)s1,15.4%
14,CC(=O)c1cnc(SCCN2C(=O)c3ccccc3C2=O)nc1C,-4.7%
15,Cc1sc2nc(SCC(N)=O)n(C)c(=O)c2c1C,-1%
16,COC(=O)CNS(=O)(=O)c1ccc(OC)cc1,-2.1%
17,COc1ccc(NC(=O)CSc2nc(N)c(-c3ccccc3)c(=O)[nH]2)cc1,-3.5%
18,COC(=O)c1nc2ccccc2s1,-12%
19,Cc1ccc2oc(=O)c3cnn(CC(=O)N(Cc4ccco4)C4CCCCC4)c3c2c1,3.6%
20,Cc1ccc(N2CCN(/N=C/c3cccs3)CC2)cc1,9.9%
21,CCOC(=O)c1nc(C)n(-c2ccc(Cl)cc2Cl)n1,-1.3%
22,CCCCNCc1ccc(SC)cc1,-8.8%
